# Screening data as filed in PubChem.
# Compounds with a hit are over-represented: about 3.9% of the library has one in this group of screens.
# BRCA1 expr up: qHTS Assay to Identify Small Molecule Activators of BRCA1 Expression. MCF7-BRCA1-FFLuc reporter, luminescence, 48 h; response scale: scaled: vehicle 0%, 10 µM genistein 100%. 1.1% of 380,000 active. Potency, µM (doses to about 46.1 µM), for inactives: at the highest dose activation, most hits filed as activators; note: nearly all actives have a fitted effect of over 80% in size
#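 First, MCF7-BRCA1-FFLuc cells (2000/well) attach for 2 h; next, compounds are pin-added and incubated 48 h at 37 °C; finally, luciferase reagent is added and luminescence read after 15 min.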
# PLK1 PBD block: qHTS for Inhibitors of PLK1-PDB (polo-like kinase 1 - polo-box domain): Primary Screen | Serine/threonine-protein kinase PLK1 (Homo sapiens), P53350 | Plk1 PBD binding of FITC phosphopeptide, fluorescence polarization | Potency, µM, for the others: max response, negative = inhibition, actives largely listed as inhibitors | 2.8% of 360,000 active | AID 720504, 2013; note: series mostly up to about 57 µM; % is set by controls: 0 for no effect and ±100 for the full control effect; nearly all actives have a fitted effect of over 65% in size
# Target sequence (P53350 whole entry, looked up, the tested form may be a part): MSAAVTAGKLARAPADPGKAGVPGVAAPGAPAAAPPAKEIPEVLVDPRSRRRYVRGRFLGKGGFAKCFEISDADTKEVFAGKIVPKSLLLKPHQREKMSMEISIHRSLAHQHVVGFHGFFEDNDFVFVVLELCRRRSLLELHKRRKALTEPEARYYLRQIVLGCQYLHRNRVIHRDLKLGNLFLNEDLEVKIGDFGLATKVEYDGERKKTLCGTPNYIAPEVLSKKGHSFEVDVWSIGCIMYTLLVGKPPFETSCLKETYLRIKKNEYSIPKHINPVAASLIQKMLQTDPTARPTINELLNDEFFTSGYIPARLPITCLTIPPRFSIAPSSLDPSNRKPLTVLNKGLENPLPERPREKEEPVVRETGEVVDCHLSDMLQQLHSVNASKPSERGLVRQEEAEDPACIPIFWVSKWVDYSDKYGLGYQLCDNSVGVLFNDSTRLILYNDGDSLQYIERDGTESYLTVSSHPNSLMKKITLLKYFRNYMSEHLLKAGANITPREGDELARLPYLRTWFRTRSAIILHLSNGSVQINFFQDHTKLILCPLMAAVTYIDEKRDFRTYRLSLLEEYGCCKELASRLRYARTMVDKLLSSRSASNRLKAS
# Tb PFK block: qHTS Assay to Find Inhibitors of T. brucei phosphofructokinase. ATP-dependent 6-phosphofructokinase (Trypanosoma brucei brucei), O15648. T. brucei PFK, ADP-Glo luminescence. Potency, µM (doses to about 57.5 µM), inactives show top-dose activity, negative = inhibition, usual class: inhibitors. 0.17% of 330,000 active;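 note: 0% = uninhibited 1x PFK enzyme wells and -100% = no-enzyme wells; nearly all actives have a fitted effect of over 60% in size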
#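 In TEA buffer at pH 8.0 with 5 mM MgCl2, enzyme (1.25 nM) converted F6P (0.5 mM) and ATP (0.1 mM) for 45 min at room temperature. ADP product was read by luciferase luminescence.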
# VDR inhibitor: Inhibitors of the vitamin D receptor (VDR): qHTS; VDR-SRC2-3 peptide fluorescence polarization, 2 h; Potency, µM, for inactives: max response, negative = inhibition, actives largely listed as inhibitors; 0.93% of 400,000 active; note: % is set by controls: 0 for no effect and ±100 for the full control effect
#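 VDR–SRC2-3 interaction, FP format. Cmpds 23 nl via pintool, brief spin, 2 h ambient incubation.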
# * marks the source's active call; other numbers are inactive results; ? = inconclusive; / = not tested or not shown; ! = not confirmed by another sample. Calls come from the whole dose curve; as a rule, active = well fitted curve in the direction sought with a large enough effect; inconclusive = small, poorly fitted or top-dose-only effect, or another doubt; inactive = no such curve, though single readings can be large; an effect the other way counts as inactive or inconclusive. Potency is the fitted concentration of half-maximal effect.
SMILES,BRCA1 expr up,PLK1 PBD block,Tb PFK block,VDR inhibitor
O=C(NCCCc1nc2ccccc2n1CCCCOc1ccccc1)C1CCCCC1,0%,/,/,-13%
CSc1ccccc1NC(=O)CN(C)Cc1c(O)ccc2ccccc12,0%,11µM*,0%,?
O=C1C=CC(=O)N1c1ccccc1N1C(=O)C=CC1=O,-80%,1.5µM*,/,3.2µM*
O=C(c1cnccn1)N1CCC[C@@]2(CCN(c3ccccc3)C2)C1,/,/,/,-10%
N/C(=N\OC(=O)CSc1ccccc1)c1ccccn1,6.3µM*,-21%,-3%,25%
Cc1oc2c(C)c3oc(=O)c(CCC(=O)O)c(C)c3cc2c1-c1ccccc1,-7%,27µM*,7%,?
CCCOC(=O)c1cccc(NC(=O)C(C)(C)C)c1,65%,-1%,-2%,-4%
NC(=O)c1ccsc1NC(=O)COc1ccccc1,?,15µM*,-2%,-17%
Cc1ccc(NC(=O)c2ccc(F)cc2F)cc1,?,5%,/,-11%
COc1cccc(CN2CC(C(=O)NCCc3nccs3)CCC2=O)c1 (stereo not given),-7%,-11%,/,/
Cc1ccc(-c2ccccc2NC(=O)CS(=O)CC(=O)Nc2ccc(C)c(Cl)c2)o1 (stereo not given),-33%,19µM*,-1%,45µM*
CCC(Sc1nc2ccncc2[nH]1)C(=O)Nc1ccc(F)cc1 (stereo not given),/,/,/,6%
CN1C(=O)c2ccccc2N(C)C1c1ccc2c(c1)OCO2 (stereo not given),-13%,-5%,-2%,10%
COc1cccc(C(=O)Nc2ccc3ccccc3c2)c1,94%,-11%,-2%,4%
CC1CCN(c2[nH]c(=S)c(C#N)c3c2CCCC3)CC1,6%,?,5%,-26%
CC/C=C\C/C=C\C/C=C\CCCCCCCC(=O)O,3%,?,-2%,22µM*!
O=C(O)CSc1nnc(-c2ccccc2)c(-c2ccccc2)n1,-6%,9.5µM*,-1%,?
COc1ccc(S(=O)(=O)N(CC(=O)NCCSc2ccccc2)c2ccc(Cl)cc2)cc1,/,/,/,-15%
CCOc1ccccc1NC(=O)N1CCc2c(sc(C)c2CC)C1c1ccccc1 (stereo not given),/,/,/,-7%
Cc1nn(CCOc2ccccc2)c(=O)n1-c1ccc(F)cc1,13µM*,1%,-2%,-5%
CCCCN(CCCNC(=O)CN1N=C(c2ccccc2)CCC1=O)c1ccccc1,/,/,/,3%
Cc1cccc(/C=N/NC(=O)Cc2cccs2)c1,11µM*,2%,3%,-17%
CCOc1cc(C(=O)Nc2ccc3c(c2)n(C)c(=O)c(=O)n3C)cc(OCC)c1OCC,/,/,/,-9%
CCc1ccc(-c2nc(CS(=O)CC(=O)NC3CCCCCC3)c(C)o2)cc1 (stereo not given),-20%,30µM*,-20%,11%
CCC(=O)N(CC)c1nc(-c2ccc(OC)cc2)cs1,11µM*,3%,2%,-10%
SMILES,BRCA1 expr up,PLK1 PBD block,Tb PFK block,VDR inhibitor
COc1ccc2nc(N3CCCC3)c(C#N)cc2c1,37%,17µM*,1%,-21%
Cc1ccccc1N(C(=O)c1csnn1)C(C(=O)NC(C)(C)C)c1cccs1 (stereo not given),-9%,8.4µM*,7%,?
CCc1ccccc1N1C(=O)N(C)c2ccccc2S1(=O)=O,1%,/,/,12%
CCOCc1[nH]c(=S)[nH]c(=O)c1Cc1ccc(OCC(C)C)cc1,-44%,24µM*,1%,8%
O=C(Oc1ccc(C(=S)N2CCOCC2)cc1Br)c1ccccc1F,-3%,24µM*,-10%,?
COc1ccc(C2c3c(oc4ccccc4c3=O)C(=O)N2Cc2ccncc2)cc1 (stereo not given),/,/,1%,/
COc1ccc(-c2nc(SCC(=O)c3ccc(OC)c(Br)c3)n[nH]2)cc1,/,/,/,22%
COc1ccc(CNC(=O)C2CCN(C(=O)[C@@H]3Cc4ccccc4CN3)CC2)cc1,2%,6µM*,-5%,?
Cc1ccc(S(=O)(=O)N(C)C)cc1NC(=S)Nc1cccc2ccccc12,-34%,15µM*,-2%,-28%
CNC(=S)NNC(=O)c1ccc(=O)n(Cc2cccc(C(F)(F)F)c2)c1,0%,3µM*,0%,-10%
c1ccc(-c2cnnc(-c3ccccn3)n2)cc1,4.5µM*,4%,/,-17%
COCCN1C[C@@H](CO)O[C@@H](n2cnc3c(N(C)C(C)C)ncnc32)C1,15%,0%,/,/
CSCC[C@H](NC(=O)[C@H](Cc1c[nH]c2ccccc12)NC(=O)CNC(=O)[C@H](Cc1ccc(O)cc1)NC(=O)[C@H](C)NC(=O)[C@H](CCC(=O)O)NC(=O)[C@H](CCC(=O)O)NC(=O)[C@H](CCC(=O)O)NC(=O)[C@H](CCC(=O)O)NC(=O)[C@H](CCC(=O)O)NC(=O)[C@H](CC(C)C)NC(=O)[C@H](Cc1c[nH]c2ccccc12)NC(=O)[C@@H]1CCCN1C(=O)CNC(=O)[C@@H]1CCC(=O)N1)C(=O)N[C@@H](CC(=O)O)C(=O)N[C@@H](Cc1ccccc1)C(=O)NCC(=O)O,/,/,/,7%
O=C(/C=C/c1ccc[nH]1)c1ccccc1,?,30µM*,-6%,79µM*
Cc1cccc(-n2nnc(C(=O)Nc3ccc(F)cc3)c2N)c1,4.5µM*,-6%,0%,-4%
CCOC(=O)[C@H](Cc1ccc(O)cc1)NC(=O)c1ccccc1,/,/,/,-1%
Cc1c2ccccc2nc2c(F)c(NCCO)c(F)c(F)c12,50%,6.7µM*,0%,?
NC(=O)CC(O)c1cccc(Cl)c1 (stereo not given),10%,27µM*,-2%,-10%
N#C/C(=C/c1ccc(N2CCCCC2)o1)C(=O)Nc1ccc(Cl)cc1,4.5µM*,42%,-5%,10%
O=C(Oc1nsnc1N1CCOCC1)c1ccccc1,2%,24µM*,1%,-13%
CC(C)(C)NC(=O)CSc1ncnc2c1nnn2Cc1ccccc1Cl,-31%,27µM*,1%,?
N#Cc1cnc2nc(SCc3ccccc3)nn2c1,3.5µM*,-17%,-3%,12%
Cc1cccc(NC(=O)CNc2cc(C)ccc2C)c1,13µM*,-7%,-4%,-7%
CCOc1nc(-c2ccccc2Cl)nc2ccccc12,-24%,-1%,-3%,15%
c1ccc(-c2cccc(N3CCCC4(CCNCC4)C3)c2)cc1,/,/,/,50µM*
SMILES,BRCA1 expr up,PLK1 PBD block,Tb PFK block,VDR inhibitor
O=S1(=O)C=CC(Nc2ccccc2)C1 (stereo not given),2%,27µM*,0%,?
CC(=O)Nc1sc(N/N=C\c2ccccc2Cl)nc1-c1cccs1,3%,-6%,1%,?
CSc1nc(-c2ccco2)nn1S(=O)(=O)c1ccccc1,/,/,-6%,/
CCN(CC)C(=O)CSc1nc2c(sc(=S)n2-c2ccccc2)c(=O)n1Cc1ccco1,-22%,24µM*,1%,40µM*
Cc1cc(C)cc(OCC(=O)Nc2nc(-c3cccnc3)cs2)c1,-38%,12µM*,-25%,?
Cn1c(N=NC(=O)c2ccccc2)c(O)c2ccccc21,-42%,27µM*,1%,?
CC(C)C(=O)N1CCC1(C)C(=O)Nc1ccc(-n2cccc2)cc1 (stereo not given),8%,5%,/,/
